# Results filed as inconclusive are left out. Calls of active or inactive are those of the source. The call rests on the fitted dose curve.
# Target: Peroxisome proliferator-activated receptor delta (Homo sapiens) (UniProt Q03181)
# Test: qHTS assay to identify small molecule agonists of the peroxisome proliferator-activated receptor delta (PPARd) signaling pathway (AID 743212)
# Conditions: HEK293H PPARd-UAS-bla, beta-lactamase FRET ratio, 17 h; series mostly up to 62.6 µM
# Text: U.S. Tox21 Program National Center for Advancing Translational Sciences [NCATS] NIH Chemical Genomics Center [NCGC] U.S. Environmental Protection Agency [EPA] National Institutes of Environmental Health Sciences [NIEHS] National Toxicology Program [NTP] U.S. Food and Drug Administration [FDA] Tox21 Assay Overview: The peroxisome proliferator-activated receptors (PPARs) are lipid-activated transcription factors of the nuclear receptor superfamily with three distinct subtypes namely PPAR alpha, PPAR delta (PPARd) and PPAR gamma. All these subtypes heterodimerizes with Retinoid X receptor (RXR) and have different physiological functions. […] To identify the compounds that activate PPAR-delta signaling, GeneBLAzer PPAR delta UAS-bla HEK293H cell line (Invitrogen, Carlsbad, CA, USA) containing a beta-lactamase reporter gene under the control of an Upstream Activator Sequence (UAS) was used to screen the Tox21 compound library.
# Tox21 Assay Protocol Summary: PPARd-bla cells were dispensed at 3000 cells/6uL/well in 1536-well black wall/clear bottom plates using a Multidrop Combi (Thermo Fisher Scientific, Waltham, MA) dispenser. After the assay plates were incubated at 37 C and 5% CO2 for 5 h, 23 nL of compounds dissolved in DMSO, positive controls or DMSO only was transferred to the assay plate by a Pintool station (Kalypsys, San Diego, CA). The assay plates were incubated at 37C for 17 h. After 1 uL of LiveBLAzerTM B/G FRET substrate was added using a Bioraptr Flying Reagent Dispenser (FRD) workstation (Beckman Coulter, Indianapolis, IN, USA), the plates were incubated at room temperature for 2 h, and fluorescence intensity was measured by an Envision plate reader (PerkinElmer, Shelton, CT).
# Sequence of Peroxisome proliferator-activated receptor delta (Homo sapiens) (Q03181 whole entry, looked up): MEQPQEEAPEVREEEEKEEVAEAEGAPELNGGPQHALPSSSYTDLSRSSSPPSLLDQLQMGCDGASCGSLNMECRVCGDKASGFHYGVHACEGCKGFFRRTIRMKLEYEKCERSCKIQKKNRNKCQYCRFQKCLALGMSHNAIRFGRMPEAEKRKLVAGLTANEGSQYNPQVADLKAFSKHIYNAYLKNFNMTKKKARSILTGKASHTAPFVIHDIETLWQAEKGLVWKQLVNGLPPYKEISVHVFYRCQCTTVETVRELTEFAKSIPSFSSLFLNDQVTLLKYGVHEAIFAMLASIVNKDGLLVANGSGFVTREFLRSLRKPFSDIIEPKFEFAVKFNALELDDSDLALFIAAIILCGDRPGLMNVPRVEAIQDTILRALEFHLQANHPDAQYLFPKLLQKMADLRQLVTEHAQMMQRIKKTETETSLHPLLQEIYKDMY
row,Structure (SMILES),outcome
1,O=C1C2CC=CCC2C(=O)N1SC(Cl)(Cl)Cl (stereo not given),inactive
2,N[C@@H]1C[C@H]1c1ccccc1,inactive
3,CCc1ccc(C2CCNCC2)cc1,inactive
4,O=P(O)(O)c1ccccc1,inactive
5,O=C(Cl)C(Cl)(Cl)Cl,inactive
6,COP(=O)(OC)O/C(C)=C/C(=O)N(C)C,inactive
7,CCOC(=O)COc1ccc(Cl)cc1Cl,inactive
8,C=CCC1(C(C)CC)C(=O)NC(=O)NC1=O (stereo not given),inactive
9,CCCOC(=O)c1cncn1C(C)c1ccccc1 (stereo not given),inactive
10,O=C(Cl)CCl,inactive
11,BrCc1ccc(Br)cc1,inactive
12,ClCCCCl,inactive
13,N#CN=C1SCCN1Cc1ccc(Cl)nc1,inactive
14,COc1ccccc1OC,inactive
15,CCC(=O)c1ccc(Cl)cc1,inactive
16,Cn1c(N)nc2c3cccnc3ccc21,inactive
17,[P]#[In],inactive
18,CC(C)(N)Cc1ccccc1Cl,inactive
19,NNCc1ccccc1,inactive
20,ClCOCCl,inactive

row,Structure (SMILES),outcome
1,CCNc1nc(Cl)nc(NC(C)(C)C)n1,inactive
2,CC(Cc1ccccc1)NCCCCl (stereo not given),inactive
3,Clc1ccc(C(Cl)(Cl)Cl)cn1,inactive
4,O=C(O)CBr,inactive
5,ClCCN1CCCC1,inactive
6,O=C1CC(=O)NC(=O)N1,inactive
7,O=C(Cl)/C=C/C(=O)Cl,inactive
8,CC1=C2[C@H]3OC(=O)[C@@H](C)[C@@H]3CC[C@@]2(C)C=CC1=O,inactive
9,COC(=O)c1ccccc1CS(=O)(=O)NC(=O)Nc1nc(OC)cc(OC)n1,inactive
10,COc1cccc(C=O)c1,inactive
11,CN(CCO)CCO,inactive
12,C(COCC1CO1)OCC1CO1 (stereo not given),inactive
13,COC[C@@H](NC(C)=O)C(=O)NCc1ccccc1,inactive
14,CS(=O)(=O)Cl,inactive
15,C=CCc1cc(OC)c2c(c1)OCO2,inactive
16,CCC1(c2ccccc2)CCC(=O)NC1=O (stereo not given),inactive
17,CC[C@@H](CO)NC(=O)[C@@H]1C=C2c3cccc4c3c(cn4C)C[C@H]2N(C)C1,inactive
18,CC(C)(C)c1cc(O)ccc1O,inactive
19,CCC1(CC)C(=O)C=CNC1=O,inactive
20,BrCCc1ccccc1,inactive

# Source: PubChem BioAssay (Tox21)
